Experimental data as given in the supplement of paper PMC6555819.

Columns and labels:
Test in all cases: PBM binding z-score (relative to random genomic background probes); higher = stronger binding; sequences stand for … in GC…GCGATTGACAGCGTAGAATGAAGG
[1] = test system: FXR:RXRa (NR concentration 270 nM, RXRa partner concentration 90 nM)
Method in brief: (§1)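 Scanned fluorescence from custom Agilent 4×180K protein-binding microarrays was regression-normalized. Binding z-scores use random background probes as reference. Ligand-free nuclear receptor dimers were incubated on the arrays for 1 h and detected with antibodies against each partner (one per run).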

[2] = test system: LXRa:RXRa (NR concentration 270 nM, RXRa partner concentration 90 nM)
Method in brief: as §1

[3] = test system: LXRa homodimer (NR concentration 270 nM)
Method in brief: as §1

[4] = test system: LXRb:RXRa (NR concentration 270 nM, RXRa partner concentration 90 nM)
Method in brief: as §1

[5] = test system: LXRb homodimer (NR concentration 270 nM)
Method in brief: as §1

[6] = test system: PPARa:RXRa (NR concentration 270 nM, RXRa partner concentration 90 nM)
Method in brief: as §1

[7] = test system: PPARg:RXRa (NR concentration 180 nM, RXRa partner concentration 90 nM)
Method in brief: as §1

[8] = test system: PPARg:RXRa 270nM:90nM, anti-RXR (NR concentration 270 nM, RXRa partner concentration 90 nM)
Method in brief: as §1

[9] = test system: PPARg:RXRa 30nM:10nM, anti-RXR (NR concentration 30 nM, RXRa partner concentration 10 nM)
Method in brief: as §1

[10] = test system: PPARg:RXRa 90nM:30nM, anti-RXR (NR concentration 90 nM, RXRa partner concentration 30 nM)
Method in brief: as §1

## TCTAATAGTTGAAGGGCAACCGACGAGTCCGTTT
[1]
  PBM binding z-score: 0.931
[2]
  PBM binding z-score: 0.943
[3]
  PBM binding z-score: 0.0231
[4]
  PBM binding z-score: 0.595
[5]
  PBM binding z-score: -0.0774
[6]
  PBM binding z-score: 1.14
[7]
  PBM binding z-score: 0.216
[8]
  PBM binding z-score: 2.02
[9]
  PBM binding z-score: 3.45
[10]
  PBM binding z-score: 2.9

## ATCTCTAGGTACCCAAGTTCAGTGAATGCCGAAC
[1]
  PBM binding z-score: 0.332
[2]
  PBM binding z-score: 1.7
[3]
  PBM binding z-score: 3
[4]
  PBM binding z-score: 0.887
[5]
  PBM binding z-score: 1.08
[6]
  PBM binding z-score: 0.625
[7]
  PBM binding z-score: 0.408
[8]
  PBM binding z-score: 0.456
[9]
  PBM binding z-score: 0.321
[10]
  PBM binding z-score: 0.493

## TCTAGTTTGTCACGGAGGTCACACACGACGGGTA
[1]
  PBM binding z-score: 3.46
[2]
  PBM binding z-score: 3.54
[3]
  PBM binding z-score: 2.3
[4]
  PBM binding z-score: 3.26
[5]
  PBM binding z-score: 1.43
[6]
  PBM binding z-score: 3.88
[7]
  PBM binding z-score: 2.25
[8]
  PBM binding z-score: 3.52
[9]
  PBM binding z-score: 3.81
[10]
  PBM binding z-score: 3.66

## GCAAGTTGGTCAGTAAAAGGTCACACACCGGTCG
[1]
  PBM binding z-score: 3.28
[2]
  PBM binding z-score: 4.29
[3]
  PBM binding z-score: 4.58
[4]
  PBM binding z-score: 4.17
[5]
  PBM binding z-score: 0.833
[6]
  PBM binding z-score: 4.62
[7]
  PBM binding z-score: 3.08
[8]
  PBM binding z-score: 4.43
[9]
  PBM binding z-score: 2.58
[10]
  PBM binding z-score: 3.92

## CAGCCTGGGTCAGGGCCAGTATAGGAGGAACGTT
[1]
  PBM binding z-score: 0.78
[2]
  PBM binding z-score: 0.261
[3]
  PBM binding z-score: -0.628
[4]
  PBM binding z-score: 0.24
[5]
  PBM binding z-score: -1.02
[6]
  PBM binding z-score: 2.03
[7]
  PBM binding z-score: 0.871
[8]
  PBM binding z-score: 0.727
[9]
  PBM binding z-score: -0.545
[10]
  PBM binding z-score: 0.0759

## TCTAGCAGGCCAGAGGATCACTCAAGAGGTACGG
[1]
  PBM binding z-score: -0.551
[2]
  PBM binding z-score: -0.271
[3]
  PBM binding z-score: -0.763
[4]
  PBM binding z-score: -0.773
[5]
  PBM binding z-score: -1.43
[6]
  PBM binding z-score: -0.206
[7]
  PBM binding z-score: 0.826
[8]
  PBM binding z-score: 1.2
[9]
  PBM binding z-score: 1.53
[10]
  PBM binding z-score: 1.43

## CGTCCAAGGTCAAGGTCAGTGCAAGAGACTCGAA
[1]
  PBM binding z-score: 7.47
[2]
  PBM binding z-score: 5.77
[3]
  PBM binding z-score: 1.19
[4]
  PBM binding z-score: 4.77
[5]
  PBM binding z-score: 0.528
[6]
  PBM binding z-score: 5.84
[7]
  PBM binding z-score: 6.07
[8]
  PBM binding z-score: 6.18
[9]
  PBM binding z-score: 2.4
[10]
  PBM binding z-score: 5.09

## CCTACTGTGCCATCAGGTCATTGATATCAACGTT
[1]
  PBM binding z-score: 2.23
[2]
  PBM binding z-score: 2.1
[3]
  PBM binding z-score: 2.57
[4]
  PBM binding z-score: 2.75
[5]
  PBM binding z-score: 1.14
[6]
  PBM binding z-score: 2.82
[7]
  PBM binding z-score: 2.29
[8]
  PBM binding z-score: 3.15
[9]
  PBM binding z-score: 1.39
[10]
  PBM binding z-score: 2.7

## CGAACTAGGTCAAGGACAGTGAGTCTCCGCACGC
[1]
  PBM binding z-score: 3.12
[2]
  PBM binding z-score: 1.84
[3]
  PBM binding z-score: -0.202
[4]
  PBM binding z-score: 0.891
[5]
  PBM binding z-score: -0.739
[6]
  PBM binding z-score: 4.6
[7]
  PBM binding z-score: 7.31
[8]
  PBM binding z-score: 6.21
[9]
  PBM binding z-score: 3.52
[10]
  PBM binding z-score: 5.83

## CGAACGAGGGCATGAGTTGATAGCCAATGCCGAT
[1]
  PBM binding z-score: 0.587
[2]
  PBM binding z-score: 0.378
[3]
  PBM binding z-score: -0.567
[4]
  PBM binding z-score: -0.0834
[5]
  PBM binding z-score: -0.821
[6]
  PBM binding z-score: 1.33
[7]
  PBM binding z-score: 1.39
[8]
  PBM binding z-score: 1.49
[9]
  PBM binding z-score: 0.255
[10]
  PBM binding z-score: 0.727

## AGAACGAGGGCAATGAGTTGATACCACGGGTGGC
[1]
  PBM binding z-score: 0.296
[2]
  PBM binding z-score: 0.211
[3]
  PBM binding z-score: -0.493
[4]
  PBM binding z-score: -0.174
[5]
  PBM binding z-score: -0.279
[6]
  PBM binding z-score: 1.36
[7]
  PBM binding z-score: 1.5
[8]
  PBM binding z-score: 0.94
[9]
  PBM binding z-score: -0.0193
[10]
  PBM binding z-score: 0.369

## CAAACTAGGTCATGAAAGGTCAAAGTCGAATGAC
[1]
  PBM binding z-score: 7.56
[2]
  PBM binding z-score: 8.15
[3]
  PBM binding z-score: 8.41
[4]
  PBM binding z-score: 7.23
[5]
  PBM binding z-score: 2.86
[6]
  PBM binding z-score: 6.78
[7]
  PBM binding z-score: 9.71
[8]
  PBM binding z-score: 8.12
[9]
  PBM binding z-score: 6.46
[10]
  PBM binding z-score: 8.38

## AATACAGGGTCATCGTTGGCCAGAGTACGCACAG
[1]
  PBM binding z-score: 7.42
[2]
  PBM binding z-score: 6.21
[3]
  PBM binding z-score: 2.13
[4]
  PBM binding z-score: 4.57
[5]
  PBM binding z-score: 1.5
[6]
  PBM binding z-score: 5.96
[7]
  PBM binding z-score: 6.68
[8]
  PBM binding z-score: 5.97
[9]
  PBM binding z-score: 2.51
[10]
  PBM binding z-score: 4.75
